Source: PubChem BioAssay (National Center for Advancing Translational Sciences (NCATS))
Pol kappa inh-1 = qHTS for Inhibitors of Polymerase Kappa | DNA polymerase kappa (Homo sapiens), Q9UBT6 | purified Pol kappa, fluorescent DNA synthesis assay, 10 min | Potency, µM (titrated, usually from 107 µM), usual class: inhibitors | actives 0.53% (n = 400,000)
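Activity was followed as the change in fluorescence between reads at 0 and 10 min after starting the reaction with 50 nM substrate. Beforehand, 10 nM polymerase had been preincubated with compound for 15 min at room temperature.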
Pol iota inh = qHTS for Inhibitors of Polymerase Iota. DNA polymerase iota (Homo sapiens), Q9UNA4. Pol iota fluorescent replication assay, 10 min. Potency, µM (doses to about 115 µM), usual class: inhibitors. actives 1% (n = 390,000)
Target sequence (Q9UNA4 whole entry, looked up): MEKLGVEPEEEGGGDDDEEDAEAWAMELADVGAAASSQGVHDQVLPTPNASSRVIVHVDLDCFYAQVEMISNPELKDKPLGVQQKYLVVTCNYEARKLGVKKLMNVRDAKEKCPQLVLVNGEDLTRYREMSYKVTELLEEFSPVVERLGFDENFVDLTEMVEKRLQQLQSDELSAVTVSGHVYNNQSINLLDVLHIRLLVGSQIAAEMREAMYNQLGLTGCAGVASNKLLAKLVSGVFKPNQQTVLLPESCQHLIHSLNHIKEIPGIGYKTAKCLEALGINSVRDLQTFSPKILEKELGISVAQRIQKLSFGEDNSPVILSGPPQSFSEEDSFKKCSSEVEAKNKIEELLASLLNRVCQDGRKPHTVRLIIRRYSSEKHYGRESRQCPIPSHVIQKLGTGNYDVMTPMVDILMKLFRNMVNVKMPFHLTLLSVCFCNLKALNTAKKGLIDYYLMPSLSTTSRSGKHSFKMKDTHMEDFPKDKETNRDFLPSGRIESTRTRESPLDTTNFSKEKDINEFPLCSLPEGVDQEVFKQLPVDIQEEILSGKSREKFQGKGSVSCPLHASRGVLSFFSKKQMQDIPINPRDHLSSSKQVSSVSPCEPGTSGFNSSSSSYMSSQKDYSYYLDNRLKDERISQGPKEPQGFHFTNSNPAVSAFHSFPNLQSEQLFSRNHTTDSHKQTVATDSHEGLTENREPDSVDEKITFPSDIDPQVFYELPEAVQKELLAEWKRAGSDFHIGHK
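Pol iota at 10 nM preincubated 15 min with compounds at room temperature; reaction started with fluorescent substrate, 50 nM final. Fluorescence read kinetically at 0 and 10 min; buffer-only wells as negative control.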
POLB inh = qHTS Assay for Inhibitors of DNA Polymerase Beta; actives 1.3% (n = 340,000); P06746; Potency, µM (doses to about 114 µM), usual class: inhibitors; Pol beta primer extension/strand displacement, fluorescence kinetic
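Curves were derived by four-parameter Hill fits of normalized qHTS data. The kinetic fluorescent primer-extension read was taken at 0 and 10 min after 50 nM substrate, following a 15 min room-temperature preincubation of 10 nM enzyme with compounds.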
FEN1 inhibitor = qHTS Assay for the Inhibitors of Human Flap endonuclease 1 (FEN1) | Recombinant FEN1 flap cleavage, fluorescence, 15 min | Potency, µM (highest dose often 114 µM), usual class: inhibitors | actives 0.35% (n = 390,000); further: nearly all actives have a fitted effect of over 65% in size
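With each library titrated from low to high concentration, compounds met 10 nM FEN1 for 15 min at room temperature before 50 nM substrate was added; readings at 0 and 15 min fed four-parameter Hill curve fits.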
Pol eta inh-1 = qHTS for Inhibitors of Polymerase Eta. DNA polymerase eta (Homo sapiens), Q9Y253. recombinant Pol eta, fluorescent DNA replication assay. Potency, µM (titrated, usually from 114 µM), hits mostly inhibitors. actives 1.2% (n = 390,000). AID 588591, 2011
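Pol eta (10 nM) was preincubated with compounds for 15 min at room temperature, after which fluorescent replication substrate (50 nM final) was added to start the reaction. Fluorescence was read kinetically at 0 and 10 min.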
WRN inhibitor = qHTS for Inhibitors of WRN Helicase; actives 0.46% (n = 360,000); WRN helicase unwinding, fluorescent forked duplex, kinetic; AID 651768, 2012; Bifunctional 3'-5' exonuclease/ATP-dependent helicase WRN (Homo sapiens), Q14191; Potency, µM (highest dose often 114 µM), hits mostly inhibitors; further: nearly all actives have a fitted effect of over 55% in size
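Kinetic red-fluorescence monitoring (525/598 nm) tracks WRN helicase activity after 100 nM fluorophore-quencher forked duplex and 2 mM ATP are added to 20 nM enzyme pretreated 15 min at room temperature with compound.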
GALK inh confirm = Confirmation Assay for Inhibitors of Human Galactokinase (GALK); purified GALK, Kinase-Glo ATP depletion luminescence; Potency, µM (highest dose often 115 µM), usual class: inhibitors; actives 70% (n = 150); shares compounds with Pol eta inh-1; AID 2015, 2009
Redox cycling = Confirmatory Assay for Inhibitors of Human Galactokinase (GALK): Phenol-HRP redox assay counterscreen; shares compounds with Pol eta inh-1; Phenol red-HRP H2O2 redox cycling, absorbance 600 nm; Potency, µM (titrated, usually from 115 µM), actives largely listed as inhibitors; actives 40% (n = 150)
HEK293 tox = Secondary Assay for Inhibitors of Human Galactokinase (GALK): HEK-293 Cell Viability Assay | shares compounds with Pol eta inh-1 | Potency, µM (top dose mostly 46.1 µM), usual class: inhibitors | HEK-293 viability, ATP luminescence (CellTiter-Glo), 24/48 h | actives 10% (n = 170) | AID 2547, 2010
Pol kappa inh-2 = qHTS for Inhibitors of Polymerase Kappa: Confirmatory Assay for Cherry-picked Compounds. shares compounds with Pol eta inh-1. purified Pol-kappa, fluorescent strand-displacement substrate. Potency, µM, hits mostly inhibitors. actives 76% (n = 920). AID 720501, 2013
Pol eta inh-2 = qHTS for Inhibitors of Polymerase Eta: Confirmatory Assay for Cherry-picked Compounds; Potency, µM, most hits filed as inhibitors; Pol eta primer extension, TAMRA/BHQ fluorescence, 10 min; shares compounds with Pol eta inh-1; AID 720502, 2013; actives 64% (n = 2,600)
Of the large screens only hits and unclear results are named; the others gave an inactive call (follow-up assays come after a bar, where shown). Shown are actives, neighbours in structure and some others; about 2.4% of the full set was active somewhere. The call rests on the fitted dose curve; in most records, active means well fitted curve in the direction sought with a large enough effect; inconclusive means small, poorly fitted or top-dose-only effect, or another doubt; inactive means no such curve, though single readings can be large; an effect the other way counts as inactive or inconclusive.

Cc1cc(-c2ccccc2C(=O)O)on1	none
O=C(O)c1ccc2c(c1)C(=O)N(c1cccc(C(=O)/C=C/c3ccccc3)c1)C2=O	Pol iota inh inconclusive, FEN1 inhibitor inconclusive, Pol eta inh-1 31.6µM, WRN inhibitor inconclusive | Pol eta inh-2 60.1
O=C1CC(=O)OC(c2ccc([N+](=O)[O-])cc2)O1	none (no result: Pol kappa inh-1, Pol iota inh, POLB inh, FEN1 inhibitor)
O=C(Cc1nnc(NC(=O)c2ccccc2)s1)N/N=C\c1ccc(O)c(O)c1	Pol kappa inh-1 3.2µM, Pol iota inh 2.2µM, POLB inh 7.1µM, FEN1 inhibitor inconclusive, Pol eta inh-1 3.2µM, WRN inhibitor 18µM | Pol kappa inh-2 9.5 | Pol eta inh-2 38
CCn1c(SCC(=O)N/N=C/c2ccc(C)o2)nnc1-c1ccccc1	none
CC(=O)N1CCN(c2ccc(NS(=O)(=O)c3ccc4c(c3)CC(=O)N4)cc2)CC1	none (no result: Pol kappa inh-1, Pol iota inh, POLB inh, FEN1 inhibitor, Pol eta inh-1, WRN inhibitor) | Pol eta inh-2 inconclusive
Cc1cc(NC(=O)COC(=O)c2ccccc2OCCOc2ccccc2)ccc1Br	Pol iota inh inconclusive (no result: POLB inh, Pol eta inh-1, WRN inhibitor)
Cc1ccc(-n2c3nc(=O)[nH]c(=O)c-3cc3cc([N+](=O)[O-])ccc32)cc1C	FEN1 inhibitor inconclusive, Pol eta inh-1 20µM, WRN inhibitor inconclusive | Pol eta inh-2 inconclusive
CC(=O)Nc1c(S(=O)(=O)c2ccccc2)c2nc3ccccc3nc2n1Cc1ccccc1	none
COc1cccc(CNC(=O)CCc2c(C)c3cc4c(C)coc4cc3oc2=O)c1	none (no result: WRN inhibitor)
Cc1c(C=O)ccc(N(C)C)c1C	none (no result: POLB inh, Pol eta inh-1, WRN inhibitor)
O=C(O)c1ccccc1C(=O)Nc1ccc(S(=O)(=O)Nc2nccs2)cc1	none (no result: POLB inh)
Cc1ccc(C)c(NC(=O)Cn2cnc3c(oc4ccccc43)c2=O)c1	Pol eta inh-1 inconclusive | Pol kappa inh-2 67
CCn1c(=O)cc(OCC(=O)NCc2ccc(C)o2)c2ccccc21	none
CC(C)c1cccc(-c2ccc3c(c2)S(=O)(=O)c2cccc(C(=O)O)c2C3=O)c1	none (no result: POLB inh)
CCN1/C(=C\C(=S)Nc2ccccc2)Sc2ccccc21	none
COc1ccccc1-n1ncc2c(=O)[nH]c(SCC(=O)Nc3ccc(Cl)cc3)nc21	none (no result: WRN inhibitor)
Cc1cccc(Cn2c(C)c(C)c3cc(C(=O)NCc4ccco4)ccc32)c1	POLB inh inconclusive, Pol eta inh-1 79µM (no result: WRN inhibitor) | Pol eta inh-2 inconclusive
Cc1cccc(OCC(=O)Nc2nnc(S(=O)(=O)N3CCc4ccccc43)s2)c1	Pol kappa inh-1 inconclusive, Pol iota inh inconclusive, Pol eta inh-1 89.1µM (no result: WRN inhibitor) | Pol eta inh-2 inconclusive
O=C(Nc1cc([N+](=O)[O-])ccc1O)c1ccc2c(c1)C(=O)N(Cc1ccco1)C2=O	Pol kappa inh-1 50.1µM, Pol iota inh 39.8µM, FEN1 inhibitor inconclusive, Pol eta inh-1 31.6µM, WRN inhibitor inconclusive | Pol eta inh-2 inconclusive
O=C(O)c1ccc(CSc2nc3ccc(N4C(=O)C5C6C=CC(C6)C5C4=O)cc3s2)cc1 (stereo not drawn)	Pol iota inh inconclusive, Pol eta inh-1 28.2µM | Pol eta inh-2 inconclusive
O=C(COC(=O)COc1ccccc1)Nc1ncc([N+](=O)[O-])s1	Pol kappa inh-1 inconclusive, Pol iota inh inconclusive, FEN1 inhibitor inconclusive, Pol eta inh-1 10µM, WRN inhibitor inconclusive (no result: POLB inh) | Pol kappa inh-2 12 | Pol eta inh-2 30
Cc1ccc(C)c(-n2c3nc(=O)[nH]c(=O)c-3cc3cc([N+](=O)[O-])ccc32)c1	Pol kappa inh-1 inconclusive, Pol iota inh 20µM, POLB inh 35µM, FEN1 inhibitor inconclusive, Pol eta inh-1 13µM, WRN inhibitor 79µM | Pol eta inh-2 60
C1NNCC12CNNC2	none (no result: POLB inh, Pol eta inh-1, WRN inhibitor)
CCCCCCCCCCCCCCCCCCN(CCCCCCCCCCCCCCCCCC)c1ccc(/C=C/c2ccnc3ccccc23)cc1	none (no result: POLB inh, Pol eta inh-1, WRN inhibitor)
O=C(O)c1cc(-c2ccc(/C=N/Nc3ccc([N+](=O)[O-])cn3)o2)ccc1Cl	Pol iota inh inconclusive, POLB inh inconclusive, WRN inhibitor inconclusive | Pol kappa inh-2 75 | Pol eta inh-2 85
O=C(CN1C(=O)c2ccccc2S1(=O)=O)Nc1ncc(Cl)cc1Cl	Pol kappa inh-1 inconclusive, Pol iota inh inconclusive, Pol eta inh-1 22.4µM, WRN inhibitor inconclusive (no result: POLB inh) | Pol eta inh-2 30.1
Cc1ccc(-c2ccc(/C=C3\SC(N4CCOCC4)=NC3=O)o2)cc1	FEN1 inhibitor inconclusive, Pol eta inh-1 inconclusive
C=C1CC2C(=O)N(Cc3cc(OC)ccc3OC)C(C(=O)OCC)C1N2C (stereo not drawn)	none (no result: POLB inh, Pol eta inh-1, WRN inhibitor)
O=C(C[n+]1ccncc1)c1cccc([N+](=O)[O-])c1	none (no result: POLB inh, Pol eta inh-1, WRN inhibitor)
N#C/C(=C\c1ccc(C(=O)O)cc1)c1nc2sc3c(c2c(=O)[nH]1)CCCC3	Pol kappa inh-1 inconclusive, Pol iota inh inconclusive, POLB inh 50µM, FEN1 inhibitor inconclusive, Pol eta inh-1 20µM, WRN inhibitor inconclusive | Pol eta inh-2 30
CC1=CC(=O)C=C/C1=C(/c1ccc(O)cc1C)c1ccccc1S(=O)(=O)O	none (no result: POLB inh)
